Shown are actives, neighbours in structure and some others; about 2.5% of the full set was active somewhere.
ANO1 block: inhibitors of mouse TMEM16A calcium-activated chloride channel | 310,000 tested, 1.2% active | HEK293 TMEM16A/YFP iodide influx fluorescence, ionomycin | AID 588511 | normalized B-score (activity score, 25-100; higher = stronger inhibition) at 10 µM;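 active = ratio plate-corrected score three or more library SD toward inhibition, starting fluorescence score within five deviations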;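 also: score derived from kinetic fluorescence span divided by baseline fluorescence per well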
Target sequence (Q8BHY3 whole entry, looked up): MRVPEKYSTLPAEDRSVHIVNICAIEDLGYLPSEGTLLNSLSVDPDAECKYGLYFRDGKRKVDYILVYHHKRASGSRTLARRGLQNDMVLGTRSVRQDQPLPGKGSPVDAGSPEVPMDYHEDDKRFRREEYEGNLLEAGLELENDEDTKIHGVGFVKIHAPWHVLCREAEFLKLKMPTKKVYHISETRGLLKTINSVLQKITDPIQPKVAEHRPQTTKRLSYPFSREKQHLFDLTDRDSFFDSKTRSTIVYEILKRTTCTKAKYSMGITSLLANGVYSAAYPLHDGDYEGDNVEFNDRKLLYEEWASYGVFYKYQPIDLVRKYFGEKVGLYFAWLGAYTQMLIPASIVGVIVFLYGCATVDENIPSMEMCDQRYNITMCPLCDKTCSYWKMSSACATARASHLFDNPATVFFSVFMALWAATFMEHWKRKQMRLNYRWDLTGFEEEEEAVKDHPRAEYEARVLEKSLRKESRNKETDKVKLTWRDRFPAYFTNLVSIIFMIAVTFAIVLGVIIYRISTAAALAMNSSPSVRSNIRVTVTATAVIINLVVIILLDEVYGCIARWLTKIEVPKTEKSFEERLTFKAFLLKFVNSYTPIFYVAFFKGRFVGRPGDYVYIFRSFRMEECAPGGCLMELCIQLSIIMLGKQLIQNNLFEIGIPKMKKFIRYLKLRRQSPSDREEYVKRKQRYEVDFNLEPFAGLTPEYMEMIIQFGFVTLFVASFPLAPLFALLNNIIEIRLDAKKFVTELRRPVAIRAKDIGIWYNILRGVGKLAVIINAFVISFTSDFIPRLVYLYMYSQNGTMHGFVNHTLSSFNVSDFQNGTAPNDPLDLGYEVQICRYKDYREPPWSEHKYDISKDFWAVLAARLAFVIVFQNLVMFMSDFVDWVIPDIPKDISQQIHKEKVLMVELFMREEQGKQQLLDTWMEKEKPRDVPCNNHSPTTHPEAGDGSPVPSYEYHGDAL
PKA-R1A act: PKA-R1A complex activation | P00514+P68181 | PKA-R1A dissociation, Cy5-IP20 fluorescence polarization; scaled: DMSO 0%, 113 µM cGMP 100% | activation, % at 11.4 µM | 340,000 tested, 0.083% active;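 active = percent activation above the mean of all tested compounds plus 3 SD, cut at about 19% in these data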;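 also: higher means more PKAc released from R1A so a rise in polarization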
PKA-R2B act: PKA-R2B complex activation; P22694+P31323; PKA-R2B holoenzyme dissociation, Cy5-IP20 fluorescence polarization; R2B truncated from residue 108, S112A mutant; 0% DMSO only, 100% 113 µM cGMP; activation, % at 11.4 µM; 340,000 tested, 0.079% active; AID 504700;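 active = activation above a cutoff set at the mean over all compounds plus 3 SD, cut at about 18% in these data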;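 also: higher means more holoenzyme dissociation and a rise in polarization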
CHT inh: human CHT choline transport inhibition. B-score at 10 µM. 310,000 tested, 0.86% active. CHT-expressing cells, membrane potential dye, choline response; stronger effect = lower value. AID 488975;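 active = B-score over 3 SD under the library average, and starting fluorescence ratio not unusually high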;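 also: choline stimulus applied at its EC90 after an EC20 pre-addition; B-score computed on integrated fluorescence ratio after choline addition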
ANO1 activ: mouse TMEM16A channel activation, primary screen | HEK293 TMEM16A/YFP-H148Q/I152L, iodide quench fluorescence; stronger effect = lower value | B-score at 10 µM | AID 623877 | 340,000 tested, 0.3% active;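 active = fluorescence-ratio B-score plate-corrected deviation score at least 3 library SD below zero, with starting fluorescence score within 5 deviations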;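 also: channel opened by trigger with iodide after compound preincubation; score built on the fluorescence ratio of max minus min over baseline; more negative score means more quench and so TMEM16A activation or potentiation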
CHT allo act: human CHT allosteric activation; CHT-expressing cells, membrane potential dye, choline EC20; stronger effect = higher value; LV-AA mutant CHT in HEK293 cells; 310,000 tested, 0.49% active; AID 488977; B-score at 10 µM;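 active = initial fluorescence not abnormally high and integrated response B-score, plate-corrected, over 3 SD above library mean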
CHT inh conf: human CHT inhibition, confirmatory screen. shares compounds with CHT inh. CHT-expressing cells, choline membrane potential dye; LV-to-AA substituted CHT, HEK293 cells. CHT activity remaining % of control (stronger effect = lower value), % at 10 µM. 2,400 tested, 70% active;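 active = choline transporter activity left, mean of duplicates at 10 µM, below buffer-only control mean minus 3 SD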;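 also: depolarization triggered by choline at its EC90 following an EC20 pre-addition; 0% = hemicholinium-3 full block and 100% = buffer-only control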
HEK293 MPD ctr: activity in parental HEK293 cells lacking CHT | shares compounds with CHT inh | membrane potential dye, choline response; active = decrease or increase beyond buffer ±3SD | membrane potential ratio readout (active if shifted either direction beyond buffer ±3SD; no single direction) at 10 µM | 2,400 tested, 4% active;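 also: parental cells lack the transporter so any hit is non-specific; ratio is peak minus trough fluorescence over baseline after EC90 choline challenge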
An asterisk follows results filed as active; i = inactive; . = not tested or not shown.

SMILES	ANO1 block	PKA-R1A act	PKA-R2B act	CHT inh	ANO1 activ	CHT allo act	CHT inh conf	HEK293 MPD ctr
C=CCN1C(c2ccc(Br)cc2)=CS/C1=C(\C#N)c1nnc(N2CCOCC2)n1-c1ccccc1	.	2	2	.	i	.	.	.
CC(=O)NN1C(=O)c2ccc(Oc3cccc([N+](=O)[O-])c3)cc2C1=O	i	-10	-4	-8.3*	i	i	23%*	i
COc1cc2c(cc1OC)CN(C(=O)c1cccc(S(=O)(=O)N3CCc4ccccc43)c1)CC2	.	3	0	.	i	.	.	.
CCOC(=O)c1c(-c2ccccc2)csc1NC(=O)CSc1ccccc1	i	-1	5	i	i	i	.	.
COc1ccc(C(=O)NCc2cnn(C)c2C)cc1OC1CCN(C(C)C)CC1	i	9	5	-11*	i	i	12%*	i
C/C(=N\N=C1\NC(=O)C(CC(=O)Nc2ccc(C)c(Cl)c2)S1)C(C)(C)C (centres undefined)	i	-10	-14	i	i	i	.	.
Cc1ccc(C)c(S(=O)(=O)N2CCN(C(=O)C3CCN(c4ncnc5sc(C)c(C)c45)CC3)CC2)c1	i	-12	-5	i	i	i	.	.
C/C(=N\NC(=O)c1ccccc1O)C1C(=O)c2ccccc2C1=O	i	-6	0	-5*	i	i	31%*	i
Cc1noc(/C=C/c2cccs2)c1S(=O)(=O)N1CCC(C(=O)NCCCN2CCCC(C)C2)CC1 (centres undefined)	i	0	7	i	i	i	i	i
COc1ccc(-c2ccc(-c3noc(-c4ccccc4OC)n3)c(OC)n2)cc1	i	6	0	-5*	i	i	i	i
S=C(NCCCN1CCOCC1)Nc1cccc(-c2nnc3n2CCCCC3)c1	i	5	10	-5.2*	i	i	61%*	i
COC(=O)C(C)Sc1nc2c(c(=O)[nH]c(=O)n2C)n1CCC(C)C (centres undefined)	i	-4	-6	-5.1*	.	i	40%*	i
S=C(NCc1ccco1)N1CCN(c2nc(-c3ccccc3)cs2)CC1	i	2	-1	i	i	i	.	.
Cc1ccc(C(=O)Nc2ccc(Cc3ccncc3)cc2)cc1[N+](=O)[O-]	100*	-1	9	-5.6*	i	i	i	i
Oc1c(Br)cc(Br)cc1/C=N/c1nccs1	.	-1	0	.	i	.	.	.
c1ccc(Cn2ccnc2SCc2nnc(-c3ccccc3)o2)cc1	i	-7	-12	-6.1*	i	i	63%*	i
CCN(CC)C(=S)SCC(=O)Nc1ccc(S(N)(=O)=O)cc1	i	4	0	-5.6*	i	i	i	i
O=c1cc(-c2ccccc2Cl)oc2c(NS(=O)(=O)c3ccccc3C(F)(F)F)ccc(O)c12	i	3	-2	i	i	i	.	.
CC(CN1CCN(C)CC1)OC(=O)c1ccccc1Cl (centres undefined)	i	-6	2	-8.3*	i	i	12%*	i
Oc1c(Br)cc(Br)cc1C=Nc1cccnc1	i	4	-4	-7.8*	i	i	62%*	i
Cc1noc(C)c1S(=O)(=O)N1CCN(c2ccccc2Cl)CC1	.	7	-9	.	i	.	.	.
Cc1nc(Nc2ccccc2)sc1C(=O)c1ccccc1	i	.	.	i	i	i	.	.
Cc1cc(C(=O)COC(=O)c2cnccn2)c(C)n1-c1ccc(Br)cc1	.	-8	3	.	i	.	.	.
Cn1c(N)c(C(=O)COC(=O)c2ccccc2C(=O)c2ccc(Cl)cc2)c(=O)n(C)c1=O	.	7	4	.	i	.	.	.
CCn1c(C)[n+](CCOC(C)=O)c2cc(Cl)c(Cl)cc21	i	1	-9	i	i	i	.	.
SMILES	ANO1 block	PKA-R1A act	PKA-R2B act	CHT inh	ANO1 activ	CHT allo act	CHT inh conf	HEK293 MPD ctr
NC(=O)CC(NC(=O)c1ccccc1)c1ccc(N2CCN(c3ccccc3)CC2)c([N+](=O)[O-])c1 (centres undefined)	i	3	-13	i	i	i	.	.
O=[N+]([O-])c1cc(CN2CCCC2)ccc1Sc1ccc(Cl)cc1	i	2	5	i	i	i	.	.
O=C(CSc1ccc(-c2nc3ccccc3[nH]2)cn1)Nc1ccc(S(=O)(=O)NC2CC2)cc1	i	4	2	-5.7*	i	i	i	i
COC(=O)/C(=C/c1c[nH]c2ccccc12)[N+](=O)[O-]	i	15	1	-4.9*	i	i	58%*	i
CCOc1ccc(NC(=O)c2ccc(NC(=O)c3cn4c5c(c(N6CCN(C)CC6)c(F)cc5c3=O)OCC4C)cc2)cc1 (centres undefined)	i	-3	4	i	i	i	.	.
COc1ccccc1CNC(=O)CN(c1ccc(C)cc1)S(=O)(=O)c1c(C)noc1C	i	0	-10	i	i	i	.	.
O=C(NC1CC1)C1=C[C@H](c2ccc(Br)cc2)C[C@H](OCc2ccc(CO)cc2)O1	i	-4	-4	-6.4*	i	i	52%*	i
COc1cc2c(cc1OC)C(c1ccc([N+](=O)[O-])cc1)NC(=O)C2 (centres undefined)	i	-1	4	i	i	i	.	.
COc1ccc(-c2sc(Nc3ccc(F)c(F)c3F)nc2CCC(=O)NN)cc1	i	-2	-4	-5.2*	i	i	i	i
Cc1ccc(NC(=S)Nc2ccc(F)cc2)cc1C	i	-10	-1	-8.8*	i	i	65%*	i
CC(C)c1c(C(=O)N/N=C/c2cccc(OCc3ccc(F)cc3)c2)nnn1-c1nonc1N	i	-7	7	-6.6*	i	i	68%*	i
O=C(NC(=O)N1CCN(c2ccc([N+](=O)[O-])cn2)CC1)c1c(Cl)cccc1Cl	i	.	.	i	.	i	.	.
Cc1cc(C)c[n+](CC(=O)c2c(C)cc(C)c([N+](=O)[O-])c2C)c1	i	1	-4	-7.9*	i	i	45%*	i
Cc1csc(=O)n1CC(=O)OCC(=O)Nc1cc(Cl)ccc1[N+](=O)[O-]	i	6	-1	i	i	i	.	.

Assay outcomes (PubChem)
